T cruzi growth-1: T. cruzi intracellular proliferation inhibitors, primary screen, cell-based, beta-gal Tulahuen parasites, NIH3T3 host, luminescence. T. cruzi beta-gal in NIH3T3, GalScreen luminescence, 90 h. AID 624255, 2012. inhibition, % at 8.34 µM. actives 5.9% (n = 77,000);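 active = mean inhibition above about 93%, with at least 55% of replicates each passing it, limit read from the data, passing the limit was not always enough; inconclusive = only one of those two conditions holds; inactive = neither condition holds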
C diff HTS: C. difficile growth inhibitors, primary screen, HTS. actives 0.25% (n = 86,000). Clostridium difficile clinical isolate growth, OD600, 24 h; stronger effect = lower value. growth activity, negative = inhibition, % at 16 µg/mL (by protocol);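 active = mean growth activity at or below -80% and every replicate also at or below -80%; inconclusive = mean at or below -80% but some replicate above -80%; inactive = mean growth activity above -80%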
T cruzi growth-2: T. cruzi intracellular proliferation inhibitors, confirmation, cell-based, NIH3T3 host, beta-gal parasite, luminescence, cherry-pick. shares compounds with T cruzi growth-1. T. cruzi beta-gal in NIH3T3, GalScreen luminescence, 90 h. inhibition, % at 8.35 µM. actives 72% (n = 5,600);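 active = mean replicate inhibition above about 95% and at least 55% of replicates individually reaching it, limit read from the data; inconclusive = only one of the two criteria is met; inactive = neither criterion is met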
T cruzi growth-3: inhibitors of intracellular T. cruzi replication, confirmation, NIH3T3 host cells, beta-gal parasites, cherry-pick, set 2; shares compounds with T cruzi growth-1; T. cruzi beta-gal in NIH3T3, GalScreen luminescence, 90 h; inhibition, % at 2.09 µM; actives 21% (n = 5,600); AID 651740, 2012;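 active = mean inhibition above about 95%, with at least 55% of replicates also reaching it, limit read from the data; inconclusive = meets just one of the two conditions; inactive = meets neither condition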
3T3 cytotox: cytotoxicity in mouse NIH/3T3 fibroblasts, confirmation, cytotoxicity control for T. cruzi proliferation inhibitor project, cell-based, cherry-pick, single point | shares compounds with T cruzi growth-1 | NIH/3T3 viability, CellTiter-Glo ATP luminescence, 90 h | cytotoxicity (signal decrease), % at 8.35 µM | actives 14% (n = 5,600) | AID 651742, 2012;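 active = mean signal decrease across replicates above about 35% based on untreated-well scatter, with enough replicates individually passing, limit read from the data; inconclusive = no rule stated though some were filed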
NIH3T3 tox 2: NIH/3T3 fibroblast cytotoxicity, confirmation, cytotoxicity control, cell-based, cherry-pick, single point, set 2; AID 651744, 2012; inhibition, % at 24.9 µM; actives 56% (n = 5,600); NIH/3T3 viability, CellTiter-Glo ATP luminescence, 90 h; shares compounds with T cruzi growth-1;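 active = mean loss of cell viability signal at or above a set limit, and enough replicates individually reaching it; inconclusive = meets only the mean limit or only the replicate share; inactive = meets neither condition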
A number is an active result; 0 = inactive; ? = inconclusive; - = no result shown; ! = not active in a repeat. Only a selection was taken, and hits are over-represented in it overall.

SMILES	T cruzi growth-1	C diff HTS	T cruzi growth-2	T cruzi growth-3	3T3 cytotox	NIH3T3 tox 2
CC(=O)N1CC(=O)N2[C@@H](CO)[C@H](c3ccc(-c4ccc(C(=O)N(C)C)cc4)cc3)[C@@H]2C1	-	0	-	-	-	-
Cc1ccc(S(=O)(=O)N[C@@H]2C=C[C@H](CC(=O)NCCc3ccncc3)O[C@@H]2CO)cc1	0	0	-	-	-	-
C[C@H](CO)N1C[C@H](C)[C@@H](CN(C)C(=O)Cc2ccccn2)Oc2ncc(C#CC3CC3)cc2C1=O	104	-	0	0	0	36
C[C@@H]1CN([C@H](C)CO)C(=O)c2cc(NC(=O)Nc3ccc(C(F)(F)F)cc3)ccc2O[C@@H](C)CCCCO[C@H]1CN(C)S(=O)(=O)c1ccccc1	97.6	0	102.1	109.1	0	0
COc1cccc(S(=O)(=O)N[C@H]2CC[C@H](CCn3cc(-c4ccccc4OC)nn3)O[C@H]2CO)c1	0	0	-	-	-	-
CN1C(=O)c2cc(NC(=O)c3cccc(F)c3)ccc2OC[C@@H]2O[C@H](CC(=O)NCC3CCCCC3)CC[C@@H]21	117	0	0	0	43!	85
COc1ccccc1S(=O)(=O)N[C@@H]1C=C[C@@H](CC(=O)N2CCCCC2)O[C@@H]1CO	0	-	-	-	-	-
C[C@H](CO)N1C[C@H](C)[C@H](CN(C)Cc2cccc(F)c2)Oc2cc(-c3ccccc3)ccc2S1(=O)=O	120.5	0	108.4	0	0	103.5
CN(C)C(=O)[C@H]1[C@H](CO)[C@H]2Cn3c(cccc3=O)[C@@H]1N2C(=O)c1ccc(F)cc1	185	0	0	0	0	0
C[C@@H]1CN([C@H](C)CO)S(=O)(=O)c2ccc(-c3cccc(F)c3)cc2O[C@@H]1CN(C)S(=O)(=O)c1ccc(F)cc1	98	0	100	0	47	47
COc1ccc(S(=O)(=O)N(C)C[C@H]2Oc3c(NS(C)(=O)=O)cccc3C(=O)N([C@H](C)CO)C[C@@H]2C)cc1	0	0	-	-	-	-
CO[C@H]1CN(C)C(=O)c2cc(NC(=O)C3CCC3)ccc2OC[C@@H](C)N(Cc2ccccn2)C[C@@H]1C	0	0	-	-	-	-
Cc1ccc(-c2ccc3c(c2)O[C@@H](CN(C)C(=O)Nc2ccc(F)cc2)[C@@H](C)CN([C@H](C)CO)S3(=O)=O)cc1	122	0	108	0	55	45
C[C@H]1CN([C@@H](C)CO)C(=O)c2cccc(N(C)C)c2O[C@H]1CN(C)S(=O)(=O)c1ccc(F)cc1	-	0	-	-	-	-
COc1ccc(-c2cnc3c(c2)C(=O)N([C@@H](C)CO)C[C@@H](C)[C@H](CN(C)C(=O)Cc2ccccc2)O3)cc1	0	0	-	-	-	-
C[C@H](CO)N1C[C@H](C)[C@H](CN(C)Cc2ccc(C(F)(F)F)cc2)Oc2ccc(NC(=O)c3ccncc3)cc2CC1=O	0	0	-	-	-	-
COc1ccc(NC(=O)Nc2ccc3c(c2)C(=O)N([C@H](C)CO)C[C@H](C)[C@H](CN(C)Cc2ccc(Cl)c(Cl)c2)OCCCC[C@H](C)O3)cc1	126	0	95	114	0	0
C[C@@H]1CN([C@H](C)CO)C(=O)c2cc(NC(=O)NC3CCCCC3)ccc2O[C@H]1CN(C)Cc1ccc(-c2ccccc2)cc1	105	0	104	0	0	0
CCCC#Cc1ccc2c(c1)O[C@@H](CN(C)C(=O)CC1CC1)[C@@H](C)CN([C@H](C)CO)S2(=O)=O	0	0	-	-	-	-
CN(C)C(=O)c1ccc(-c2ccc([C@@H]3[C@H](CO)N4CCCCN(C(=O)C5CC5)C[C@@H]34)cc2)cc1	0	0	-	-	-	-
C[C@H]1CN([C@@H](C)CO)C(=O)c2cc(NS(=O)(=O)c3ccc(Cl)cc3)ccc2O[C@H]1CN(C)C(=O)Nc1ccc2c(c1)OCO2	0	0	-	-	-	-
C[C@H](CO)N1C[C@H](C)[C@@H](CN(C)Cc2ccccn2)Oc2cc(-c3ccccc3)ccc2S1(=O)=O	0	0	-	-	-	-
COc1ccccc1NC(=O)N1CCCCN2[C@H](CO)[C@@H](c3ccc(C#Cc4ccccc4)cc3)[C@@H]2C1	0	0	-	-	-	-
COc1ccc(NC(=O)Nc2ccc3c(c2)C(=O)N([C@@H](C)CO)C[C@@H](C)[C@@H](CN(C)Cc2ccc(Cl)c(Cl)c2)OCCCC[C@@H](C)O3)cc1	126	0	96	114	0	0
O=C(Nc1ccc(C(F)(F)F)cc1)N1C[C@@H]2N[C@H](C1)C2c1ccc(-c2ccccc2)cc1 (stereo not given in full)	-	-98	-	-	-	-
SMILES	T cruzi growth-1	C diff HTS	T cruzi growth-2	T cruzi growth-3	3T3 cytotox	NIH3T3 tox 2
C[C@H](CO)N1C[C@H](C)[C@@H](CN(C)C(=O)Nc2ccc(F)cc2)OCCCC[C@H](C)Oc2ccc(NC(=O)Nc3ccc(C(F)(F)F)cc3)cc2C1=O	0	0	-	-	-	-
COc1ccc(S(=O)(=O)N(C)C[C@H]2OCc3ccccc3-c3c(n(C)c4ccccc34)C(=O)N([C@@H](C)CO)C[C@@H]2C)cc1	0	-	-	-	-	-
CCC(=O)N(C)C[C@H]1Oc2ncc(/C=C/c3ccccc3)cc2C(=O)N([C@@H](C)CO)C[C@H]1C	0	0	-	-	-	-
CN(C)C(=O)c1ccc(-c2ccc([C@H]3[C@@H](CO)N4CCCCN(C(=O)C5CCC5)C[C@@H]34)cc2)cc1	106	0	102	0	0	0
CC(C)NC(=O)Nc1cccc2c1O[C@H](CN(C)Cc1ccc(-c3ccccc3)cc1)[C@H](C)CN([C@H](C)CO)C2=O	0	0	-	-	-	-
COCC#Cc1cnc2c(c1)C(=O)N([C@H](C)CO)C[C@@H](C)[C@H](CN(C)S(=O)(=O)c1cn(C)cn1)O2	0	0	-	-	-	-
O=C(Nc1cccc(F)c1)N1C[C@@H]2[C@H](c3ccccc31)[C@@H](CO)N2C(=O)C1CCOCC1	0	0	-	-	-	-
CC(C)C(=O)Nc1ccc2c(c1)C(=O)N(C)[C@H]1CC[C@H](CC(=O)Nc3ccccc3)O[C@H]1CO2	0	0	-	-	-	-
C[C@H](CO)N1C[C@H](C)[C@@H](CN(C)C)Oc2cc(-c3cccc(F)c3)ccc2S1(=O)=O	0	0	-	-	-	-
COc1ccccc1NC(=O)N1CCCCN2[C@H](C1)[C@H](c1ccc(-c3cccc(C)c3)cc1)[C@@H]2CO	0	0	-	-	-	-
COCC#Cc1ccc2c(c1)O[C@@H](CN(C)CC1CC1)[C@@H](C)CN([C@H](C)CO)S2(=O)=O	-	0	-	-	-	-
CNC[C@@H]1Oc2ccc(N(C)C)cc2CC(=O)N([C@H](C)CO)C[C@H]1C	0	0	-	-	-	-

Screening results (PubChem)
